Assay outcomes (PubChem BioAssay)
Compounds with a hit are over-represented: about 9.3% of the library has one in this group of screens.
FLuc modulator = qHTS profiling assay for firefly luciferase inhibitor/activator using purifed enzyme and Km concentrations of substrates (counterscreen for miR-21 project) | Luciferin 4-monooxygenase (Photinus pyralis), P08659 | 360,000 compounds, 6.9% hits | purified FLuc, Km substrates, luminescence inhibition | Potency, µM (top dose mostly 57.5 µM), hits mostly inhibitors | AID 588342, 2011; also: nearly all actives have a fitted effect of over 55% in size
Target sequence (P08659 whole entry, looked up): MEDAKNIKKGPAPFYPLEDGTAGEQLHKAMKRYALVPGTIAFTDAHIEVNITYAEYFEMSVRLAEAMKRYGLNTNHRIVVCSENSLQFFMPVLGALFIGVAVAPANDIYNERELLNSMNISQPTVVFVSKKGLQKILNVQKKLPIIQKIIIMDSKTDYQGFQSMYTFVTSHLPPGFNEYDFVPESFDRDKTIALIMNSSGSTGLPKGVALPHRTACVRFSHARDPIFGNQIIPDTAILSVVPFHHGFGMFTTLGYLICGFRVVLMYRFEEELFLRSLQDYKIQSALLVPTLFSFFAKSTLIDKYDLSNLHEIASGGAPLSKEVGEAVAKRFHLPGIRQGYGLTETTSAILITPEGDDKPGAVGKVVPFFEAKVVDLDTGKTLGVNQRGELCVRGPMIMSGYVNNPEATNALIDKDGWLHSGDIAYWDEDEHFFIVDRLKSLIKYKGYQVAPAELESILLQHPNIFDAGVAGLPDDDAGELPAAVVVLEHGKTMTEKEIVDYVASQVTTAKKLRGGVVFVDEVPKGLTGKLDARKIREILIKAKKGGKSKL
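Purified P. pyralis luciferase, 10 nM final, with Km-level 10 uM D-luciferin and 10 uM ATP in 50 mM Tris acetate pH 7.5, 10 mM Mg acetate, 0.01% Tween-20, 0.05% BSA; 6-point qHTS titration about 60 µM downward; luminescence read.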
Rab9 promoter act = qHTS Assay for Rab9 Promoter Activators; Potency, µM (series often up to 9.22 µM), hits mostly activators; Huh7 Rab9 promoter-luciferase reporter, luminescence, 24 h; AID 485297, 2010; 320,000 compounds, 2.8% hits; also: nearly all actives have a fitted effect of over 60% in size
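Luciferase signal after 10 min detection reagent at ambient indicates Rab9 promoter upregulation; stably transfected Huh7 cells were treated 24 h with compound in DMSO at 37 °C, 5% CO2.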
NPC1 prom act = qHTS Assay for NPC1 Promoter Activators; Huh7 NPC1 promoter luciferase reporter, 24 h; Potency, µM (top dose mostly 9.22 µM), most hits filed as activators; 320,000 compounds, 2.4% hits; also: nearly all actives have a fitted effect of over 60% in size
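Compounds in DMSO were transferred onto Huh7 NPC1-luciferase reporter cells pre-incubated 2 h; after 24 h at 37 °C, Amplite reagent was dispensed and luminescence recorded 10 min later.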
ELG1 repair inh = qHTS screen for small molecules that inhibit ELG1-dependent DNA repair in human embryonic kidney (HEK293T) cells expressing luciferase-tagged ELG1; HEK293T ELG1-luciferase reporter, luminescence, 16 h; DNA damage induced by 5-fluorouridine; AID 504467, 2011; 330,000 compounds, 2.3% hits; Potency, µM (doses to about 46.1 µM), usual class: inhibitors; also: nearly all actives have a fitted effect of over 55% in size
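HEK293T cells expressing luciferase-tagged ELG1 (2,000/well) received 5-Fluorouridine plus compound or DMSO for 16 hr at 37 °C. Luciferase was read by ONE-Glo luminescence after 30 min at room temperature.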
SMN2 splice up = qHTS Assay for Enhancers of SMN2 Splice Variant Expression. 210,000 compounds, 2.8% hits. HEK293 SMN2-luciferase splicing reporter, luminescence, 30-36 h. AID 1458, 2008. Potency, µM (top dose mostly 46.1 µM), hits mostly activators; also: nearly all actives have a fitted effect of over 55% in size
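qHTS luciferase splicing reporter: luminescence rises when SMN2 exon 7 is included in transfected HEK293 cells. Compound exposure lasted 30-36 h at 37C, with 4.5 mM final sodium butyrate as control, followed by a ONE-Glo read.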
ELG1 genotoxic = qHTS screen for small molecules that induce genotoxicity in human embryonic kidney (HEK293T) cells expressing luciferase-tagged ELG1; AID 504466, 2011; HEK293T ELG1-luciferase reporter, luminescence, 16 h; Potency, µM (top dose mostly 46 µM), most hits filed as activators; 330,000 compounds, 1.3% hits; also: nearly all actives have a fitted effect of over 60% in size
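DMSO vehicle served as control against compound-treated ELG1-luciferase HEK293T cells; exposure lasted 16 hr at 37 °C and 5% CO2, followed by ONE-Glo luminescence detection after 30 min.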
Numbers stand for hits; n = inactive; u = inconclusive; x = not tested or not shown; [ ] = another dose, or the depositor's remark. Calls follow the shape of the dose curve; as a rule, active = well fitted curve in the direction sought with a large enough effect; inconclusive = small, poorly fitted or top-dose-only effect, or another doubt; inactive = no such curve, though single readings can be large; an effect the other way counts as inactive or inconclusive.

SMILES	FLuc modulator	Rab9 promoter act	NPC1 prom act	ELG1 repair inh	SMN2 splice up	ELG1 genotoxic
N#C/C(=C\c1cc(Cl)cc(Cl)c1)c1cccnc1	x	x	x	x	n	x
N/C(Cc1ccc([N+](=O)[O-])cc1)=N\OC(=O)c1ccccc1Br	n	n	n	n	n	n
COc1ccc2oc(C(=O)NCC3CCCO3)c(C)c2c1 (stereo unspecified)	13µM	4µM	u	u	x	u
Cc1nc2ccccc2nc1SCC(=O)N1CCC(C)CC1	n	n	n	n	n	n
COC(=O)C1=C(C)NC(=O)/C1=C\c1cc(C)n(-c2ccccc2C)c1C	17µM	n	n	21µM	n	n
Cc1ccc(/C=N/NC(=O)c2ccc3c(c2)OCCO3)s1	3.4µM	u	u	u	x	u
Cc1cc(/C=N\NC(=O)COc2cccc3cccnc23)c(C)n1-c1ccccc1	1.35µM	n	n	u	x	n
O=C(Nc1ccc(Cl)c(C(F)(F)F)c1)C(Cc1ccccc1)NS(=O)(=O)c1ccc(Br)s1 (stereo unspecified)	n	x	x	x	n	x
c1ccc2sc(N3CCN(Cc4ccc5c(c4)OCO5)CC3)nc2c1	x	x	x	x	n	x
Cc1nc(/N=C(\N)Nc2ccccc2)nc2ccccc12	12µM	n	u	u	n	n
CCc1ccccc1NC(=O)COCc1cc(-c2ccco2)on1	n	x	x	x	x	x
COc1ccc(OC)c(NC(=O)CSc2nccn2Cc2ccco2)c1	15µM	n	n	n	x	n
CCCOc1ccc(/C=N/NC(=O)c2ccc(Cn3cc([N+](=O)[O-])cn3)o2)cc1	2.39µM	u	n	u	n	u
CCCN(C(=O)COc1cc(=O)n(CC)c2ccccc12)c1ccc(C(C)C)cc1	n	x	x	x	n	x
Cc1sc(NC(=O)C2CCCCC2C(=O)O)c(C(N)=O)c1-c1ccccc1 (stereo unspecified)	3.4µM	3.5µM	1.6µM	u	n	u
CC1CC(C)CN(C(=O)c2cc3ccccc3o2)C1 (stereo unspecified)	u	u	n	u	x	23µM
Cc1ccc(/C=C2/Sc3ccccc3N(CC(=O)NCC3CCCO3)C2=O)cc1 (stereo unspecified)	u	n	n	n	x	n
C=CCOc1ccc(C(=O)n2cc(C(=O)OC)c3ccccc32)cc1	n	n	n	n	x	n
O=C(OCC(=O)N1CCCCC1)c1ccc2ccccc2n1	x	x	x	u	x	n
N#Cc1cnn2c(N)c(-c3ccc(Cl)cc3)cnc12	n	n	n	n	n	n
COc1cccc(NC(=O)C(=O)NCCC2CCCCN2S(=O)(=O)c2ccccc2)c1 (stereo unspecified)	24µM	n	n	u	x	n
CC1CCC(NC(=O)C2(C)Cc3ccccc3C(=O)N2Cc2ccc(F)cc2)CC1 (stereo unspecified)	n	x	x	x	n	x
CCN(CC)C(=O)CSc1nnc2ccc3ccccc3n12	n	x	x	x	x	x
Cc1ccc(N2CC(NC(=O)C(=O)c3c[nH]c4ccccc34)CC2=O)cc1C (stereo unspecified)	n	n	n	n	x	n
CCN1C(=O)c2ccccc2Sc2ccc(NC(=O)Nc3cc(C)cc(C)c3)cc21	n	x	x	x	x	x
SMILES	FLuc modulator	Rab9 promoter act	NPC1 prom act	ELG1 repair inh	SMN2 splice up	ELG1 genotoxic
CC(C)CC(NC(=O)C1CCC(C)CC1)C(=O)Nc1ccc2c(c1)OCCO2 (stereo unspecified)	16.9µM	n	n	u	n	u
COc1ccc2cc(-c3cc(C(=O)OCC(=O)NC4CCS(=O)(=O)C4)c4ccccc4n3)ccc2c1 (stereo unspecified)	0.48µM	0.5µM	0.63µM	u	1.1µM	u
COCC(=O)N1CCC2(CC1)CN(Cc1cc(C(F)(F)F)cc(C(F)(F)F)c1)C2	x	x	x	x	n	x
COc1ccc(-c2cn3c(n2)sc2cc(C(=O)NCCC4=CCCCC4)ccc23)cc1	n	x	x	x	x	x
Cc1ccc(C(=O)Oc2oc(-c3ccccc3)nc2C=Nc2ccc(N(C)C)cc2)cc1	13µM	u	u	u	8.9µM	u
CC1(C(=O)OCC(=O)Nc2ccccc2)CC1(Cl)Cl (stereo unspecified)	16.9µM	u	u	u	n	n
O=C(CSc1nnc(Cc2cccs2)n1CCc1ccccc1)N1CCCc2ccccc21	n	n	n	20.6µM	n	n
COC(=O)CCNC(=O)N1CCN(c2nnc(C)c3c(C)n(-c4ccccc4)nc23)CC1	n	x	x	x	x	x
CNC(=S)Nc1cccc(C(=O)O)c1	n	n	n	n	n	n
O=C(Nc1ccccc1C(=O)O)c1ccc(NC(=O)C2CCCO2)cc1 (stereo unspecified)	6.75µM	n	n	n	x	n
CCN(CC)c1ccc(/C=C/C(=O)C2C(=O)C=C(C)OC2=O)cc1 (stereo unspecified)	8.49µM	2.82µM	1.58µM	u	u	u
Cc1occc1-c1nnc(SCC(=O)N2CCCCC2)o1	n	u	n	u	n	n
O=C(Nc1cccc(-c2nc3ccccc3[nH]2)c1)c1ccco1	15µM	n	n	u	n	n
CCOc1ccccc1N=NC1C(=O)N(C(N)=S)N=C1C (stereo unspecified)	n	n	n	n	x	n
Cc1ccc(Cn2nnc(C(=O)Nc3cccc(C)c3C)c2N)cc1	n	n	n	n	n	n
CC(C)n1ncc2c(C(=O)N3CCN(c4ccc(F)cc4)CC3)cc(-c3ccccc3)nc21	n	n	n	u	x	n
O=C(CN1C(=O)NC2(CCCC2)C1=O)NCc1cccc(Cl)c1	x	x	x	n	x	n
CCOc1ccccc1Nc1nnc(SCC(=O)Nc2cccc(S(=O)(=O)NC3=NCCCCC3)c2)s1	n	n	n	18µM	n	n
CCCc1cc(C(=O)Nc2ccc(F)cc2F)no1	11µM	u	n	u	n	12µM
O=c1cnc2cnc(Oc3ccccc3)nc2n1C[C@H]1CCCO1	x	x	x	x	n	x
Cc1ccc(Nc2nc(CSc3nnc(-c4ccncc4)n3C)cs2)cc1	0.601µM	1.26µM	3.16µM	u	x	u
Cc1cccc(N2CCN(C(=O)COc3ccc4c(C)cc(=O)oc4c3C)CC2)c1C	n	n	n	26µM	x	n
COc1ccc(C2c3[nH]c4ccccc4c3CCN2C(=O)Cc2nonc2C)c(F)c1 (stereo unspecified)	4.8µM	u	n	u	x	n
C=CCOc1ccccc1CN1CCC(n2nccc2NC(=O)C2CC2)CC1	n	n	n	n	x	n
COc1cc(/C=N/NC(=O)c2cccnc2)ccc1OC(=O)c1ccc2c(c1)OCO2	n	n	n	n	n	n
SMILES	FLuc modulator	Rab9 promoter act	NPC1 prom act	ELG1 repair inh	SMN2 splice up	ELG1 genotoxic
c1ccc(-c2csc(Nc3ccccn3)n2)cc1	1.35µM	1.26µM	2.24µM	u	x	2.91µM
Cc1cccc(NC(=O)CSc2nnc(NC(=O)C3CCC3)s2)c1	n	n	n	u	x	n
CC(=O)c1sc(-c2ccccc2)cc1N	u	n	n	n	x	n
COc1cccc(N2CCN(c3ccc([N+](=O)[O-])cn3)CC2)c1	n	n	n	n	x	n
O=C(NCc1cccnc1)C(=O)Nc1ccc2c(c1)OCO2	n	n	n	u	n	n
Cc1ccc(-c2nc3ccccc3[nH]2)cc1NC(=O)c1ccc2c(c1)OCO2	10.7µM	n	u	u	n	n
C/C(=N\NC(=O)COc1ccc2ccccc2c1)c1cccs1	u	n	n	n	x	n
